# High-throughput results (PubChem BioAssay)
# Bfl-1 A1 inh: caspase 3/7 activation in MEF A1-2A-BIM cells, primary screen, A1 inhibitor project, cell-based, luminescence, HTS | Caspase-Glo 3/7 luminescence, 3 h; percent of clofoctol response, vehicle zero | caspase activation, % (concentration not given with the values) | actives 0.066% (n = 330,000) | AID 2462, 2010;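 active = over half of replicate activation scores above 10%, or exactly half above 10 with the replicate mean above 10; inconclusive = replicate mean below 10 yet half the replicates above 10; inactive = over half of replicates below 10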
# Efflux pump mplx: inhibitors of Candida efflux pumps in yeast, primary screen, S. cerevisiae, Nile Red, multiplex; S. cerevisiae Candida pump triplex; inhibition, % at 10 µM; actives 0.44% (n = 330,000); AID 485275, 2010;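 active = plate passing quality check with inhibition over a set limit, or well fluorescence over plate mean plus 4 SD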;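 also: Nile Red retained in pooled yeast measured as flow cytometry median fluorescence; higher means more Nile Red kept so more efflux inhibition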
# SUMO Mot1 rescue: yeast Mot1-301 growth rescue at high temperature, primary screen, SUMOylation pathway inhibitor project, S. cerevisiae, ATP luminescence, 38.5C; S. cerevisiae Mot1-301 growth rescue; percent above DMSO median, 100 means doubled; growth rescue, % at 18.8 µM; actives 1% (n = 320,000);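 active = every valid replicate shows activation above 250% relative to neutral control wells; inactive = the rest, any valid replicate at or below 250%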
# AHR act: AHR activators, primary screen, cell-based, luminescence, luciferase reporter, human. actives 2.5% (n = 320,000). AID 2796, 2010. activation, % at 5 µM. AHR-responsive luciferase reporter cells. Aryl hydrocarbon receptor (Homo sapiens), P35869; in the data active = activation above about 47%
# ALR inh: inhibitors of human ALR sulfhydryl oxidase, primary screen, biochemical, H2O2 detection, HRP-luminol luminescence, single point. FAD-linked sulfhydryl oxidase ALR (Homo sapiens), P55789. purified ALR, DTT oxidation. inhibition, % (test concentration not listed). actives 3.8% (n = 290,000). AID 485317, 2010;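 active = mean replicate inhibition above about 79%, with every replicate also reaching it, limit read from the data; inconclusive = only one of the two criteria met; inactive = mean below limit and not every replicate reaching it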
# VLA-4 inh: inhibition in human VLA-4 binding assay, primary screen, VLA-4 allosteric modulator project, MLPCN library, flow cytometry, VLA-4 expressing cells; Integrin alpha-4 (Homo sapiens), P13612; ligand binding flow cytometry; inhibition, % (about 7 µM as worked out from the volumes in the protocol); actives 0.2% (n = 330,000); in the data active = inhibition above about 50%
# A number is an active result; – = inactive; ? = inconclusive; · = no result shown. An excerpt weighted towards active compounds, which were near 7.2% of everything screened.
SMILES,Bfl-1 A1 inh,Efflux pump mplx,SUMO Mot1 rescue,AHR act,ALR inh,VLA-4 inh
CC(C)CC(C(=O)NC(C)(C)C)N(Cc1ccccc1Cl)C(=O)c1snc(C(N)=O)c1N (centres undefined),–,–,–,·,–,–
CC(C)(C)OC(=O)NCCCCCNC(=O)c1[nH]cnc1C(=O)NC1CCN(C(=O)OC(C)(C)C)CC1,–,–,–,–,–,–
CC(C)c1ccc(/C=C/C(=O)NC(=S)Nc2ccc(CN3CCOCC3)cc2)cc1,–,–,–,–,–,–
CCOc1ccc(NC(=O)c2cc(S(=O)(=O)N3CCOCC3)cn2C)cc1,–,–,–,–,–,–
COc1cc(NC(=O)c2cccnc2)c(Cl)cc1NC(=O)c1ccccc1,–,–,–,75,–,–
Cc1nn(C(C)C(=O)NCC2CCCO2)c(C)c1[N+](=O)[O-] (centres undefined),–,–,–,–,·,–
CCCCCCC1(C)NC(=S)N(c2ccccc2)N1 (centres undefined),–,–,–,–,–,–
CCCCCCCCCCOC(=O)C[N+](C)(C)C/C=C(/C)Cl,–,–,–,–,–,–
COc1ccc(S(=O)(=O)NC(C)C(=O)NCc2ccccn2)cc1OC (centres undefined),–,–,–,–,–,–
CN1C(=O)C(N=Nc2ccccc2C(=O)O)N(C)C1=S (centres undefined),–,–,–,–,98,–
COc1ccc(C[C@H]2COC(=O)[C@@H]2Cc2ccc(OC3OC(CO)C(O)C(O)C3O)c(OC)c2)cc1OC (some centres undefined),–,·,–,–,–,·
CC1=C/C(=N\OS(=O)(=O)c2ccccc2)C(C)=CC1=O,16.6,–,–,–,98.8,–
CN1C(=O)c2cccc3c(S(=O)(=O)Nc4ccccn4)ccc1c23,–,–,280,–,–,–
Cc1ccc(Nc2c(-c3ccccn3)nc3cc(C)ccn23)cc1,–,–,·,–,98.5,–
O=C(Nc1ccc(Br)cn1)c1cccc(C(=O)Nc2ccc(Br)cn2)c1,–,–,–,–,–,–
CC(=O)N1c2ccccc2Oc2cc3ccccc3cc21,–,–,–,65,–,–
Cc1cccnc1NC(=S)Nc1ncccc1C,–,–,–,–,–,–
Cc1ccc(/C(C#N)=C\c2cn(C)c3ccccc23)cc1,–,–,–,75,–,–
CCCCc1nnc(NC(=O)CSc2nc(=O)cc(N)n2-c2cccc(C)c2)s1,–,–,·,–,98,–
O=C(CCN1CCN(c2ccccc2)CC1)N/N=C/c1ccccc1O,–,–,–,–,84,–
C=CCn1c(SCC(=O)Nc2ccc(O)cc2)nc2sc(CC)cc2c1=O,–,–,–,–,96.7,–
CCn1cc(C(=O)NCCCN2CCC(C)CC2)c(=O)c2cc(S(=O)(=O)N(C)C3CCCCC3)ccc21,–,–,–,–,–,–
CCOC(=O)c1sc(-c2ccccc2)cc1NC(=O)Nc1ccc([N+](=O)[O-])cc1,–,–,–,–,99,–
O=C1OC(c2ccccc2)/C(=C(/O)c2ccccc2)C1=O (centres undefined),–,–,–,–,92,–
COc1ccc(CN(C(=O)CSc2nnc(-c3ccccc3F)o2)c2ccc(F)cc2)cc1,–,–,–,–,–,–
SMILES,Bfl-1 A1 inh,Efflux pump mplx,SUMO Mot1 rescue,AHR act,ALR inh,VLA-4 inh
O=C(Nc1nc2ccc(SC(F)F)cc2s1)c1ccc(NS(=O)(=O)c2ccc(F)c(F)c2)cc1,–,–,622,–,99,–
Clc1ccc(Nc2ncnc3ccc(Br)cc23)cc1,–,–,–,67,–,–
NC(N)=NNC(=O)c1ccccc1Cl,–,–,–,–,–,–
COc1ccc(N2CCC(CNC(=O)Nc3cccc(OC)c3)C2)cc1 (centres undefined),–,–,–,–,82.0,–
O=C1CSC(=NC2CCCCC2)N1,–,–,–,–,97.9,–
O=c1cc(-c2ccccc2)nc2n1Cc1ccccc1-2,–,–,–,111,–,–
O=C(O)CN1C(=O)/C(=C\c2cc(Br)ccc2OCc2ccc(Cl)cc2Cl)SC1=S,–,–,–,63.8,–,–
CCCCn1nc(C(=O)Nc2ccccc2N2CCCC2)c2ccccc2c1=O,–,–,–,–,–,–
NC(=S)N/N=C\c1ccccc1OCc1ccccc1,–,–,–,–,–,–
CSc1nnc(NC(=O)c2ccc(S(=O)(=O)N(C)C)cc2)s1,–,–,–,–,–,–
CC1CC(C)CN(CCCNC(=O)c2ccc3c(c2)ncn3C2CCCC2)C1 (centres undefined),–,–,–,–,–,–
CCn1c(SCC(O)c2ccccc2)nnc1-c1ccccc1 (centres undefined),–,–,–,–,–,–
COc1ccc(SC[C@H](C)CN2CC[C@H](C(C)(C)C)CCC2=O)cc1,–,–,–,–,98.5,–
O=C(O)[C@H]1CCCC[C@H]1C(=O)Nc1ccc(Nc2ccccc2)cc1,–,–,–,–,98,–
N#C/C(=C/c1ccc(O)c(O)c1)c1nc2ccccc2[nH]1,–,2.0,–,–,90,–
Cn1cnnc1SCC(=O)NNC(=O)c1ccc([N+](=O)[O-])cc1,–,–,–,–,–,–
CCOC(=O)c1c(NC(=O)Cn2nc(C(=O)O)c3ccccc3c2=O)sc(CC)c1C,–,–,–,–,–,–
CCCCCCn1c2c(c(=N)c3c1CCC3)CCC2,–,–,–,–,99,–
O=C(Cc1ccccc1)N/N=C/c1cc(Br)cc(Cl)c1O,–,–,358,–,–,–
Cc1nc2c3ccccc3nc(NNC(=O)CCC(=O)NC3CCCC3)n2n1,–,–,–,–,79,–
CCn1nc(C)c(/C=N\NC(=O)c2cccc(OC)c2)c1C,–,–,–,49,–,–
CC(C)CCNC(=O)NC(=O)COC(=O)C1CCN(S(=O)(=O)c2ccccc2F)CC1,–,–,–,–,–,–
COC(=O)C(C)Oc1cc(OC(C)C(=O)OC)c2c(-c3ccccc3)cc(=O)oc2c1 (centres undefined),5.3,–,–,–,–,–
COC(=O)c1ccc2[nH]c(C)cc(=O)c2c1,–,–,–,–,–,–
C=CCn1sc(=N)c(C#N)c1N,–,–,–,–,99,–
O=C(Cc1cccc2ccccc12)Nc1ccc(O)cc1C(=O)O,–,–,–,–,97,–
CC(=O)c1ccc(N2C(=O)CC(N3CCN(S(=O)(=O)c4ccc(C)c(C)c4)CC3)C2=O)cc1 (centres undefined),–,–,–,–,–,–
Cc1cc(Cl)c2cc3ccccc3cc2n1,–,–,–,52,·,–
